Experimental data taken from PubChem BioAssay.
A number with no mark means an inactive call. How the calls were made is not given here.

Target: Pantothenate synthetase (Mycobacterium tuberculosis (strain ATCC 25618 / H37Rv)) (UniProt P9WIL5)
Experiment: Coupled enzyme confirmation of inhibitors against recombinant Mtb PanC (AID 375);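 further: 0% = full reaction with vehicle and 100% = no enzyme background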
Settings: coupled enzyme assay; at 10 µM, active compounds read high

Chain of Pantothenate synthetase (Mycobacterium tuberculosis (strain ATCC 25618 / H37Rv)) (P9WIL5 whole entry, looked up): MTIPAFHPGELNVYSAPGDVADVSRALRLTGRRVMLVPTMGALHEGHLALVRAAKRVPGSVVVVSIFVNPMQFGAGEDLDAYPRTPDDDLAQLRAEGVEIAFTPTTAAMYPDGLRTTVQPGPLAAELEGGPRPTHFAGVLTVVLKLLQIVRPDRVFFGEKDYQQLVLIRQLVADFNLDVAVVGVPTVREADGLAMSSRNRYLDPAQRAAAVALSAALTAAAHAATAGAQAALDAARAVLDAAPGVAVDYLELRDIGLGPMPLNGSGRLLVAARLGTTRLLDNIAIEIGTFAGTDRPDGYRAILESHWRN

**Q.** For `Oc1ccc(N2CCN(C(c3cccnc3)c3nnnn3Cc3ccccc3)CC2)cc1` (stereo not drawn), which inhibition is on record?
**A.** 0%

**Q.** For `O=C(Nc1ccccc1)N(O)c1ccc(Cl)cc1`, which inhibition is on record?
**A.** 4%

**Q.** How did the inhibition turn out when `CCN(CC)Cc1nc2c(c(=O)[nH]1)C1(CCCCC1)Cc1ccccc1-2` was run?
**A.** 3%

**Q.** Which inhibition does the source give for `COc1ccccc1CNC(=O)CCNC(=O)Cn1ccc2ccccc2c1=O` here?
**A.** 6%

**Q.** How did the inhibition turn out when `Cc1nn(Cc2ccc(C(=O)NC3CCCCC3)o2)c(C)c1Br` was run?
**A.** 2%

**Q.** Which inhibition does the source give for `COc1ccc(C(=O)Cn2nnc(-c3cccs3)n2)cc1` here?
**A.** 0%

**Q.** With `O=C(O)C1CC(=O)N(c2ccc(Br)cc2)C1` (stereo not drawn) as the compound, how does the inhibition read?
**A.** 0%

**Q.** With `CC(C)=CC(=O)OCC(=O)NC(=O)NC(C)(C)C` as the compound, how does the inhibition read?
**A.** 0%

**Q.** `COc1ccc(-c2oc3ncn(CCN4CCOCC4)c(=N)c3c2-c2ccc(OC)cc2)cc1` was tested. Which inhibition did it give?
**A.** 0%

**Q.** How did the inhibition turn out when `COc1ccc(-c2ccc(Nc3ccc(S(=O)(=O)N4CCCC4)cc3)nn2)cc1OC` was run?
**A.** 11%

**Q.** Which inhibition does the source give for `NS(=O)(=O)c1cc2c(cc1C(F)(F)F)NCNS2(=O)=O` here?
**A.** 2%

**Q.** Which inhibition does the source give for `O=C(Cn1c(=O)sc2ccccc21)NCCOc1ccccc1F` here?
**A.** 0%

**Q.** Which inhibition does the source give for `CCN1C(=C2C(=O)c3ccccc3C2=O)C=Cc2ccccc21` here?
**A.** 0%

**Q.** Which inhibition does the source give for `CC(C)(C)NC(=O)NC(=O)COc1ccccc1C#N` here?
**A.** 3%

**Q.** How did the inhibition turn out when `CCn1c(SCC(=O)c2ccc(C)cc2)nnc1-c1ccoc1C` was run?
**A.** 2%

**Q.** With `COc1ccc(Cc2nnc(NC(=O)Cc3cccs3)s2)cc1` as the compound, how does the inhibition read?
**A.** 0%

**Q.** With `O=C(Cn1c(C(=O)NCC2CCCO2)cc2sccc21)c1ccccc1` (stereo not drawn) as the compound, how does the inhibition read?
**A.** 0%

**Q.** For `COc1ccc(-c2cc(N3CCCC3)n3ncnc3n2)cc1`, which inhibition is on record?
**A.** 9%
